The results in this text go back to the supplement of paper PMC10981050.

Where a name gives a salt, the structure may show the parent alone.

The experiment has as its system MARIMO. Nature of the experiment: cell viability relative to vehicle control; higher = less cytotoxic. As to conditions: 10 µM; SRSF2 genotype: SRSF2 P95H/wt. In outline:
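Mutant clones made by CRISPR editing and their isogenic wild-type counterparts, from four leukaemia lines, were exposed to a single 10 µM dose of each library compound for 48 h. The supernatant was then removed and CellTiter-Glo luminescence was read. Viability was reported as percent of the on-plate vehicle control.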
`O=C(O)c1cc(=O)c2c(OCC(O)COc3cccc4oc(C(=O)O)cc(=O)c34)cccc2o1` [Disodium Cromoglycate]: the cell viability came out at 94.8%.

With `Nc1nc2c(ncn2[C@@H]2O[C@H](CO)[C@@H](O)[C@H]2O)c(=O)[nH]1` [Guanosine], the cell viability turned out to be 88.2%.

On to `CN(C/C=C/C#CC(C)(C)C)Cc1cccc2ccccc12` [Terbinafine], for which the cell viability was determined as 96.2%.

Turning to `NCC(=O)CCC(=O)O` [5-Aminolevulinic acid hydrochloride], the cell viability was determined as 109%.

As for `CN(C)CC(c1ccc(O)cc1)C1(O)CCCCC1` (stereo not given) [Desvenlafaxine], the cell viability came out at 102%.

In the case of `COc1cc(O)c2c(=O)cc(-c3ccc(O)c(O)c3)oc2c1` [Hydroxygenkwanin], the cell viability turned out to be 45.7%.

As to `C[C@H](CC[C@@H](O[C@@H]1O[C@H](CO[C@@H]2O[C@H](CO)[C@@H](O)[C@H](O)[C@H]2O)[C@@H](O)[C@H](O)[C@H]1O[C@@H]1O[C@H](CO)[C@@H](O)[C@H](O)[C@H]1O)C(C)(C)O)[C@H]1CC[C@@]2(C)[C@@H]3CC=C4[C@@H](CC[C@H](O[C@@H]5O[C@H](CO[C@@H]6O[C@H](CO)[C@@H](O)[C@H](O)[C@H]6O)[C@@H](O)[C@H](O)[C@H]5O)C4(C)C)[C@]3(C)[C@H](O)C[C@]12C` [Mogroside V], the cell viability was found to be 92.7%.

For the compound `COC(=O)c1ccc2c(c1)[nH]c1ncnc(NCCCN3CCCCC3)c12`, the cell viability amounted to 49.9%.

Turning to `O=C(CSc1nc2c(c(=O)n1-c1ccccc1)SCC2)Nc1ccc(-c2ccccc2)cn1`, the cell viability turned out to be 100%.

Regarding `COc1cc2c(cc1OC(C)C)[C@H](c1ccc(Cl)cc1)N(c1ccc(N(C)C[C@H]3CC[C@H](N4CCN(C)C(=O)C4)CC3)cc1)C(=O)C2`, the cell viability was found to be 67.8%.

With `O=C(O)Cn1nnc(-c2cc(N3CCC(Oc4cc(F)ccc4Br)CC3)no2)n1`, the cell viability is 101%.

Consider `CCCCCCCCCCCCCCCC(=O)O[C@@H]1[C@@H](O)[C@@H](O)[C@@H]([C@H](NC(=O)[C@@H]2C[C@@H](CCC)CN2C)[C@H](C)Cl)O[C@@H]1SC` [Clindamycin palmitate HCl], for which the cell viability was 103%.

As to `O=C(/C=C/c1ccccc1)OCc1ccccc1` [Benzyl cinnamate], the cell viability is 85.5%.

Consider `O=S(=O)(c1ccccc1)c1cnc2c(N3CCNCC3)cccc2c1`, for which the cell viability came to 95%.

`CCn1cc(C(=O)O)c(=O)c2cc(F)c(N3CCNCC3)cc21` [Norfloxacin (Norxacin)]: the cell viability is 88.7%.

With `C[C@@H]1CC[C@@]2(OC1)O[C@H]1C[C@H]3[C@@H]4CC=C5C[C@@H](O[C@@H]6O[C@H](CO)[C@@H](O)[C@H](O)[C@H]6O[C@@H]6O[C@@H](C)[C@H](O)[C@@H](O)[C@H]6O)CC[C@]5(C)[C@H]4CC[C@]3(C)[C@@]1(O)[C@@H]2C` [Polyphyllin VI], the cell viability is 4.95%.

Turning to `Cc1ccnc(NS(=O)(=O)c2ccc(N)cc2)n1` [Sulfamerazine], the cell viability was determined as 105%.

`COC(=O)c1ccco1` [Methyl furan-2-carboxylate]: the cell viability stood at 101%.

For `COc1cc2c(cc1O)C[C@H]1c3cc(O)c(OC)cc3CC[N+]1(C)C2` (stereo not given in full) [Phellodendrine chloride], the cell viability was 100%.

With `COc1cc2c(Nc3ccc(NC(=O)c4ccccc4)cc3)ncnc2cc1OCCCN1CCOCC1`, the cell viability worked out at 62.5%.

As to `CC(C)c1ccc(C=O)cc1` [4-Isopropylbenzaldehyde], the cell viability amounted to 94.5%.

Take `C[C@]12CC[C@@H]3c4ccc(O)cc4CC[C@H]3[C@@H]1CC[C@@H]2O` [Estradiol]: the cell viability was determined as 93.2%.

`CC[C@@H](CO)NCCN[C@@H](CC)CO` [Ethambutol HCl]: the cell viability is 99.4%.

For the compound `O=C(O)C(Cc1c[nH]c2ccccc12)N1C(=O)c2ccccc2C1=O` (stereo not given), the cell viability came out at 96.8%.

As for `Cc1nc(-c2cn3c(n2)-c2ccc(-c4cnn(C(C)(C)C(N)=O)c4)cc2OCC3)n(C(C)C)n1`, the cell viability was determined as 45.2%.

For the compound `COc1cc2nccc(Oc3ccc(NC(=O)C4(C(=O)Nc5ccc(F)cc5)CC4)cc3)c2cc1OC`, the cell viability is 69.1%.

On to `O=C1c2c(O)cc(O)cc2O[C@H](c2cc(O)c(O)c(O)c2)[C@H]1O` [Dihydromyricetin (Ampeloptin)], for which the cell viability was 112%.

For the compound `NC(=O)/C(=C/n1cnc(-c2cc(C(F)(F)F)cc(C(F)(F)F)c2)n1)c1cncnc1`, the cell viability was found to be 15.4%.

As for `O=C(c1ccccc1)c1ccc2nc(NC(=O)c3csc(C4CCN(c5ncnc6ccsc56)CC4)n3)[nH]c2c1`, the cell viability was determined as 41.3%.

Regarding `C[C@H]1C[C@H]2[C@@H]3CCC4=CC(=O)C=C[C@]4(C)[C@H]3C(=O)C[C@]2(C)[C@@]1(O)C(=O)CO` [Betapar (Meprednisone)], the cell viability was 101%.
